Screening data as filed in PubChem BioAssay.
An excerpt weighted towards active compounds, which were near 12% of everything screened.
NS1 inh – inhibitors of influenza NS1 protein function; Potency, µM (series often up to 46.1 µM), for inactives: top-dose activity, positive = more growth; 0.4% of 270,000 active; AID 2326; calls by dose curve; note: actives are rising curves; nearly all actives have a fitted effect of over 50% in size
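A cell-based growth assay was used: compounds that relieve NS1-induced slow growth of budding yeast raise OD600. Assay medium was yeast nitrogen base with ammonium sulphate and -URA supplement, pH 6.0, with 2% galactose.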
SARS PLpro yeast – inhibitors of SARS-CoV papain-like protease in yeast; S. cerevisiae expressing SARS-CoV PLpro, growth rescue; Potency, µM (series often up to 32.9 µM), for the others: top-dose activity, positive = growth rescue, usual class: activators; 0.19% of 330,000 active; AID 485353; calls by dose curve; note: 0% is about no effect; nearly all actives have a fitted effect of over 55% in size
AMA1 RON2 block – disrupts binding of P. falciparum AMA1 to RON2. AlphaScreen AMA1-biotinylated RON2 peptide binding. 0.2% of 360,000 active. Potency, µM (doses to about 58.2 µM), without a hit: top-dose activity change, negative = inhibition, usual class: inhibitors;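 note: 0% = vehicle wells and -100% = peptide control; nearly all actives have a fitted effect of over 45% in size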
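AMA1 (3D7) with his tag at 25 nM final met compounds first, then biotinylated RON2 peptide at 25 nM; detection used donor plus acceptor beads, 10 µg/mL apiece, read by AlphaScreen after 30 min at room temperature.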
Pf growth 96h – P. falciparum growth inhibition at 96 hour, primary screen for plastid delayed-death inhibitors. P. falciparum luciferase reporter growth, 96 h. Potency, µM (series often up to 28.7 µM), inactives show at the top dose activity change, negative = inhibition, actives largely listed as inhibitors. 6.9% of 320,000 active. AID 504834; note: % is set by controls: 0 for no effect and ±100 for the full control effect
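Readout is luminescence from an integrated firefly luciferase in P. falciparum. Red cells, 2% hematocrit and 0.05% parasitemia final, were cultured with compound through two parasite generations (96 hours) at 37 C, 5% CO2.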
Pf growth 48h – inhibits P. falciparum growth in the first generation, 48 h; P. falciparum luciferase growth in erythrocytes, 48 h; Potency, µM (highest dose often 28.7 µM), for the others: at the top dose activity change, negative = inhibition, actives largely listed as inhibitors; 5.9% of 310,000 active; AID 504832; note: % is set by controls: 0 for no effect and ±100 for the full control effect
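A one-generation exposure of luciferase-tagged malaria parasites in RPMI 1640/Albumax erythrocyte culture, 37 C and 5% CO2. Inhibition is inferred from decreased luminescence after adding detection reagent.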
HCV inhibitor – blocks hepatitis C virus; Huh7.5.1 HCVcc-Cre infection, luciferase reporter, 44 h; Potency, µM (titrated, usually from 41.8 µM), without a hit: at the highest dose activity change, negative = inhibition, usual class: inhibitors; 3.4% of 340,000 active; note: % is set by controls: 0 for no effect and ±100 for the full control effect
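Antiviral activity was scored by luciferase reporter output from cells infected with HCVcc-Cre (~0.5 moi) in presence of compound, 44 h infection period, cells seeded 1,000/well 4 h prior.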
Active calls of the source: *; i = inactive; ? = inconclusive; · = no result given; [ ] = dose if it differs, or a comment. Unless noted, calls come from the whole dose curve; as a rule, active = well fitted curve in the direction sought with a large enough effect; inconclusive = small, poorly fitted or top-dose-only effect, or another doubt; inactive = no such curve, though single readings can be large; an effect the other way counts as inactive or inconclusive. Potency is the fitted concentration of half-maximal effect.

SMILES | NS1 inh | SARS PLpro yeast | AMA1 RON2 block | Pf growth 96h | Pf growth 48h | HCV inhibitor
CCn1c2ccccc2c2cc(NC(=O)C(C)Oc3ccccc3)ccc21 (stereo unspecified) | 13.8% | -6.3% | -14.4% | ? | ? | -23.2%
O=C(c1cc[n+]([O-])cc1)N1CCCC(N2CCN(c3cccc(C(F)(F)F)c3)CC2)C1 (stereo unspecified) | ? | 7.6% | -14.7% | ? | 11.7µM* | ·
O=C(COc1cccc2cccnc12)NNC(=S)Nc1ccccc1 | · | -0.1% | · | 0.657µM* | -22.2% | ·
COC(=O)CCC(=O)Nc1ccc(S(=O)(=O)N2CCc3ccccc32)cc1 | 7.5% | -3.0% | -1.5% | 0.0% | 3.5% | -5.7%
O=C(CCCC(=O)N(c1ccc2c(c1)OCCO2)C(C(=O)NC1CCCCC1)c1ccc(F)cc1)Nc1ccccn1 (stereo unspecified) | 10.6% | 4.0% | -4.1% | 10.4µM* | ? | -4.9%
CCN(CC)C(=O)c1sc2nc(N3CCOCC3)c3c(c2c1N)CCCC3 | 22.5% | 2.1% | -7.9% | · | ? | ?
Cc1ccc(S(=O)(=O)N2CCOCC2)cc1C(=O)OCC(=O)Nc1ccc(Cl)cn1 | · | · | -8.8% | · | · | ·
Cc1nn(C)cc1NC(=O)CCSc1nc(-c2ccco2)cc(C(F)(F)F)n1 | 3.7% | -2.4% | -1.7% | · | -17.3% | 11.2µM*
COc1ccccc1CC1CC(=O)N(c2cccc(Cl)c2C)C1=O (stereo unspecified) | 8.6% | -2.8% | 18.5% | -4.1% | 14.0% | -0.3%
C=C(C)c1cccc(C(C)(C)NC(=O)NC(c2ccccc2)c2ccc(OC)cc2)c1 (stereo unspecified) | 25.8% | 7.9% | 4.0%[11.6 µM] | 11.7µM* | ? | -4.2%
COc1ccc(NS(=O)(=O)c2ccc(NC(=S)NC(=O)c3ccc(Br)cc3)cc2)nn1 | ? | -13.4% | 29.3% | 11.7µM* | 18.8% | 5.4%
CC(=O)N(CCc1cccc(C)c1)Cc1cc2ccc(C)cc2[nH]c1=O | 18.3% | 11.0% | 0.0% | 0.0738µM* | -26.0% | -1.0%
COCC1CCN(C(=O)C2CCN(c3nc(-c4ccccc4)nc4c3CCC4)CC2)C1 (stereo unspecified) | -14.8% | -0.6% | -3.9% | ? | 7.38µM* | ?
CC(O)CNC(=O)Cc1cc(=O)[nH]c(=O)[nH]1 (stereo unspecified) | 3.9% | 1.4% | -0.8% | 43.3% | 14.6% | 21.8%
Cc1cc(=O)oc2cc(OCC(=O)N3CCN(C(=O)C4COc5ccccc5O4)CC3)c(Cl)cc12 (stereo unspecified) | 14.5% | 3.0% | -7.7% | 13.1µM* | -14.5% | ?
O=C(Nc1ccc(Cl)c(Cl)c1)OCc1cccnc1 | -69.4% | -32.7% | -9.1% | ? | -81.8% | 22.4µM*
COc1ccc(-c2csc(NC(=O)C3CC(=O)N(c4ccc5c(c4)OCCO5)C3)n2)cc1 (stereo unspecified) | ? | -29.1% | -0.9% | 11.7µM* | ? | ?
CCNC(=O)COc1ccc(/C=C2\COc3ccccc3C2=O)cc1OC | -33.2% | -9.5% | -28.5% | -22.3% | ? | ?
Cc1cccc(N2CCN(C(=O)C3CCN(S(=O)(=O)N4CCOCC4)CC3)CC2)c1C | · | 1.7% | 7.1% | ? | -20.2% | 10µM*
CCc1ccccc1N(CC(=O)O)S(C)(=O)=O | 6.7% | 9.7% | -0.5% | 14.7µM* | 10.5% | 20.7%
O=C(NC1CCCCC1)C(c1ccc(F)cc1)N(CCCN1CCOCC1)C(=O)c1ccc(CN2CCOCC2)o1 (stereo unspecified) | 19.1% | 0.4% | -8.8% | 0.0% | ? | -9.4%
Cc1cc(N2CCCC(C(=O)Nc3cccc4ccccc34)C2)n2ncnc2n1 (stereo unspecified) | · | -0.5% | 0.1% | 2.0% | ? | ?
Cc1ccc(NC(=O)c2ccc(NCCCN3CCC(C)CC3)c([N+](=O)[O-])c2)cc1F | · | -2.5% | -11.6% | -23.4% | 1.17µM* | ?
CC1CN(S(=O)(=O)c2cc(C(=O)N(C)Cc3cccs3)ccc2Cl)CC(C)O1 (stereo unspecified) | · | -1.4% | 8.3%[11.6 µM] | · | · | ?
COc1ccccc1NC(=O)C(C)OC(=O)CCCOc1ccccc1 (stereo unspecified) | · | -14.8% | 3.1% | 3.8% | 3.0% | 5.9%[8.37 µM]
SMILES | NS1 inh | SARS PLpro yeast | AMA1 RON2 block | Pf growth 96h | Pf growth 48h | HCV inhibitor
CCCNC(=O)C(Cc1ccccc1)NC(=O)c1ccc(C(C)(C)C)cc1 (stereo unspecified) | · | 2.3% | 3.9% | ? | ? | 37.3%
O=C1C(=O)N(CCN2CCOCC2)C(c2ccc(Cl)cc2)/C1=C(/O)c1ccc(S(=O)(=O)N2CCOCC2)cc1 (stereo unspecified) | 6.5% | 3.4% | 8.3% | 2.62µM* | -39.8% | 21.9%
CCCCCNc1nc(N2CCCC2)c2c(c1C#N)CCN(C)C2 | 1.2% | -4.3% | ? | 0.4% | 4.15µM* | ?
COc1cc(C)ccc1S(=O)(=O)NC(=O)C1(C)CCN1C(=O)C1(c2ccc(Cl)cc2)CCC1 (stereo unspecified) | · | · | -4.8% | · | · | ·
Fc1ccccc1Cc1noc(CN(Cc2ccccn2)CC2CCCO2)n1 (stereo unspecified) | -7.8% | -1.4% | 22.7% | ? | -10.8% | 4.9%
C=CCNc1nc(Cl)nc(Nc2ccccc2)n1 | -8.8% | -1.8% | 8.1% | -7.2% | 51.5% | -29.5%
COC(=O)c1nc2nc(-c3cccs3)cc(C(F)(F)F)n2n1 | -4.5% | -8.6% | -28.0% | -13.3% | 11.7% | 8.4%
Cc1ccc(C(=O)Nc2ccc3c(c2)C(=O)N(C)C3=O)c(C)c1 | -26.2% | -10.5% | 8.8% | 24.6% | 11.7% | 12.0%
COc1ccc(C)cc1N(CC(=O)NCCN1CCOCC1)S(=O)(=O)c1ccccc1 | · | · | -6.9% | ? | 4.0% | 17.3%
COc1ccc(-n2nc3c(N4CCC(C(=O)NCc5ccccc5C)CC4)nnc(C)c3c2C)cc1 | -1.7% | 2.5% | -1.8% | ? | ? | 11.2µM*
COC(=O)C(Cc1cccc(C)n1)(c1ccccc1)c1ccccc1 | -10.9% | -2.0% | -5.9% | ? | 9.28µM* | -20.9%
O=C(CCn1c(=S)oc2ccccc21)Nc1cc([N+](=O)[O-])ccc1F | 2.4% | -0.2% | -1.5% | -4.5% | 8.28µM* | -11.8%
CCOc1cc(/C=N\NC(=O)CN2CCOCC2)ccc1OCc1ccc(F)cc1 | -11.2% | -20.2% | 5.8% | 11.7µM* | 9.28µM* | 1.8%
CC(=O)OCC1CC(COC(C)=O)C(COC(C)=O)CC1COC(C)=O (stereo unspecified) | · | · | -14.1% | · | · | 38.6%
CC(C)N(C(=O)CN1C(=O)NC(c2ccccc2)(c2ccccc2)C1=O)C(C)C | 5.9% | 3.3% | -3.3% | ? | -19.8% | -1.1%
Cn1c(-c2ccccc2)cc2c3no[n+]([O-])c3ccc21 | -121.2% | -21.2% | -12.7% | 53.1% | 42.2% | 2.51µM*
O=S(=O)(c1ccccc1)C1CC1(c1ccccc1)c1ccccc1 (stereo unspecified) | · | · | 4.7% | · | · | 2.1%
CC(C)OCCCNC(=O)CNC(=O)c1ccc(Cl)c(Cl)c1 | · | -3.4% | 11.9% | 16.4% | 6.7% | -4.7%
CN(C)S(=O)(=O)c1ccc(Cl)c(NC(=O)CSc2nc3ccccc3c(=O)n2CCCN2CCOCC2)c1 | 3.9% | 12.2% | -1.0% | 10.4µM* | ? | ?
Cc1cccc(C)c1NC(=O)C[N+](C)(C)C | -6.2% | · | · | · | · | ·
